Test results: PubChem BioAssay (NCATS)
Where “and” joins values, the source holds several entries; their conditions need not be identical. Identical values can stand only once. Results filed as inconclusive are left out. Calls of active or inactive are those of the source. Unless noted, calls come from the whole dose curve; as a rule, active = well fitted curve in either direction with a large enough effect (not every such curve was filed as active); inconclusive = small, poorly fitted or top-dose-only effect, or another doubt; inactive = flat fitted curve, though single readings scatter.

How the values were obtained:
[1] = AP1 Signaling Pathway (AID 357); note: % is set by controls: 0 for no effect and ±100 for the full control effect
How it was run: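 AP-1-bla ME-180 cells with beta-lactamase reporter under AP-1 response element, stimulated with EC50 EGF; compounds titrated, 5 hours at 37 degrees Celsius. CCF4 read at 460/530 nm ratio; positive and negative modulators judged by AC50.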

[2] = biological target: Cytochrome P450 1A2 (Homo sapiens) (UniProt P05177); experiment: p450-cyp1a2 (AID 410; calls by dose curve; note: potency is the fitted concentration of half-maximal effect)
Cytochrome P450 1A2 (Homo sapiens), sequence (P05177 whole entry, looked up): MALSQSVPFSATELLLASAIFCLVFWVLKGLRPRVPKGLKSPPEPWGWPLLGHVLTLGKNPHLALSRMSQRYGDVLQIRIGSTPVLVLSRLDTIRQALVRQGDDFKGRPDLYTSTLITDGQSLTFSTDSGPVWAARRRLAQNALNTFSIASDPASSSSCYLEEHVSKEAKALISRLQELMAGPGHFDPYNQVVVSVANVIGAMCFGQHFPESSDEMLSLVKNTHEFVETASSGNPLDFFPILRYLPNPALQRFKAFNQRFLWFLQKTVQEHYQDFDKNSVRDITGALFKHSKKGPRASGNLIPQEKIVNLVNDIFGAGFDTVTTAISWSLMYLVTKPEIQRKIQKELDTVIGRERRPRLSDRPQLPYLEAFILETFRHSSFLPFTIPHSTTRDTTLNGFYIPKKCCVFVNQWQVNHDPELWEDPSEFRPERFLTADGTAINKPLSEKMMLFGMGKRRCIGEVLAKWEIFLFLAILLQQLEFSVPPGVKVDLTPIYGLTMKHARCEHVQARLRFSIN
How it was run: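 Human CYP1A2 (20nM) demethylated Luciferin-ME at its Km (100uM) in 100mM KPO4. After 10 min compound preincubation, NADPH regeneration ran the reaction 60 min at room temperature. Luciferin was read by luminescence, normalized to 57 uM furafylline.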

[3] = NFAT Signaling Pathway (AID 444);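 note: carbachol stimulus at about its EC50 of 1 µM final; % is set by controls: 0 for no effect and ±100 for the full control effect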
How it was run: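 Jurkat cells with NFAT-driven β-lactamase reporter and co-expressed M1 receptor, stimulated with carbachol (final 1 uM, ~EC50), compound titration, 5 h at 37 °C. CCF4 loaded 1 h at RT; 460/530 nm ratio gave %activity and AC50.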

[4] = Stat Signaling Pathway (AID 446); details: ME-180 SIE beta-lactamase reporter, IL-6 stimulated, 5 h;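 note: ME-180 cervical cancer cells given 40 pM IL-6 alongside compound; SIE-controlled beta-lactamase reporter measured as 460/530 nm FRET emission ratio; % is set by controls: 0 for no effect and ±100 for the full control effect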
How it was run: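 ME-180 cells carrying a SIE-driven beta-lactamase reporter are stimulated with 40 pM IL-6 for 5 h at 37C in the presence of compound. The 460/530 nm FRET substrate ratio is read after 2.5 h at RT. Data are normalised to 300 pM IL-6 and to 125 nM JAK inhibitor controls.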

[5] = biological target: Mitogen-activated protein kinase 10 (Mus musculus) (UniProt Q61831); experiment: JNK3 AlphaScreen Assay (AID 530);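 note: kinase came from lysate of stimulated human HepG2 cells; signal reports phosphorylation of biotinylated GST-cJun 1-79 at Ser73 with 10 µM ATP; % is set by controls: 0 for no effect and ±100 for the full control effect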
How it was run: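 qHTS format: compounds tested as titrations against IL-1beta/TNF-alpha-activated HepG2 lysate JNK3 with biotin-GST-cJun substrate and 10 uM ATP at room temperature. Loss of anti-phospho-cJun AlphaScreen signal indicates inhibition.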

[6] = biological target: Glucocorticoid receptor (Homo sapiens) (UniProt P04150); experiment: GR-EFC Redistribution (AID 451; calls by dose curve; note: potency is the fitted concentration of half-maximal effect); details: CHO-K1 GR-EFC translocation, beta-gal luminescence, 2 h
Glucocorticoid receptor (Homo sapiens), sequence (P04150 whole entry, looked up, the tested form may be a part): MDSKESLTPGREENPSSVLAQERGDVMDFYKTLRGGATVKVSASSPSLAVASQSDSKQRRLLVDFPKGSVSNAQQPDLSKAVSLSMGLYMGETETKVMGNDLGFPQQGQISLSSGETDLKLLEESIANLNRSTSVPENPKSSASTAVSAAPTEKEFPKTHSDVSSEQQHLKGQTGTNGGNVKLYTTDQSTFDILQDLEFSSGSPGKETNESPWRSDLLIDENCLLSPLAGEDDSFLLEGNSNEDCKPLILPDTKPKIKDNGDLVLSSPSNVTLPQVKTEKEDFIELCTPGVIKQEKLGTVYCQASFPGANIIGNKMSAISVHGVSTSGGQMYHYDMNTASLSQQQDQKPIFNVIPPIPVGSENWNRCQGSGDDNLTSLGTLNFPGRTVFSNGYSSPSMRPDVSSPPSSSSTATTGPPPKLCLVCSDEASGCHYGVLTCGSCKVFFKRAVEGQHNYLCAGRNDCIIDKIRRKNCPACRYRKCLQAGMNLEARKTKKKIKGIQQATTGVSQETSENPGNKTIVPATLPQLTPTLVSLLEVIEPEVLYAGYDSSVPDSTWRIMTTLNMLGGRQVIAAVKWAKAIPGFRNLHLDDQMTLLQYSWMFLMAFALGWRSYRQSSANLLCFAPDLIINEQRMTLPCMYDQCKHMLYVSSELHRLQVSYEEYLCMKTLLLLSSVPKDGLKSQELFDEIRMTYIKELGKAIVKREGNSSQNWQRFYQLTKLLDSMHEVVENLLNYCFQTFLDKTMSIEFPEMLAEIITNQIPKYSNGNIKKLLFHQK
How it was run: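 CHO-K1 cells expressing nuclear EA and GR-ED fragments of b-gal; compounds titrated up to 46 uM final, 2 h at 37 C. GR nuclear translocation read as complemented b-gal luminescence after 1 h RT detection.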

[7] = Cell Viability - BJ (AID 421; calls by dose curve;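 note: potency is the fitted concentration of half-maximal effect; cells exposed to compound for 40 hours at 37 °C before readout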); details: BJ fibroblast viability, qHTS
How it was run: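 Normal human BJ foreskin fibroblasts, 1500/well in complete medium, treated 40 hr at 37 °C. Cellular ATP by CellTiter-Glo luminescence; normalized to DMSO and 100 uM tamoxifen, AC50 from Hill fit.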

[8] = Cell Viability - Jurkat (AID 426;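 active = dose-dependent loss of cell ATP signal giving a full or clear fitted curve, ranked by lower potency value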; note: potency is the fitted concentration of half-maximal effect); details: qHTS
How it was run: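 Jurkat (clone E6-1, human T-cell leukemia) cells, 5000/well in complete medium, were exposed to compound for 40 hr at 37 °C. Viability was read as intracellular ATP by CellTiter-Glo luminescence; AC50 came from Hill fits of concentration-response data.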

[9] = Cell Viability - Hek293 (AID 427;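 active = compounds whose dose-response curve shows a full or clear partial loss of cell viability, called from curve shape rather than a numeric limit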;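 note: potency is the fitted concentration of half-maximal effect; cells exposed to compound for 40 hours at 37 °C before reading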); details: qHTS
How it was run: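 HEK293 cells in complete medium were exposed to compound for 40 hr at 37 °C, then cellular ATP was read by CellTiter-Glo luminescence. Data were normalized to DMSO (basal) and 100 uM tamoxifen (100% inhibition), and AC50 came from Hill fits.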

[10] = Cell Viability - HepG2 (AID 433; calls by dose curve;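 note: potency is the fitted concentration of half-maximal effect; potency for ATP loss meaning cytotoxicity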); details: qHTS
How it was run: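 Read-out is luciferase-based quantitation of cellular ATP as a measure of viable HepG2 cells after 40 h treatment at 37 °C. Signal decrease is scaled between DMSO-only and 100 uM tamoxifen controls, with AC50 fitted by the Hill equation.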

[11] = Cell Viability - MRC5 (AID 434; calls by dose curve;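 note: potency is the fitted concentration of half-maximal effect; potency reflects cytotoxicity seen as loss of intracellular ATP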); details: MRC5 lung fibroblast viability, qHTS
How it was run: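 MRC5 normal human lung fibroblasts, 1500 cells/well, exposed to compound for 40 hr at 37 C. Cellular ATP was read by CellTiter-Glo luminescence; data normalized to DMSO and 100 uM tamoxifen, with AC50 from Hill fits.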

[12] = Cell Viability - SK-N-SH (AID 435; calls by dose curve;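 note: potency is the fitted concentration of half-maximal effect; compound exposure lasted 40 h at 37 °C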); details: SK-N-SH neuroblastoma cell viability qHTS
How it was run: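 Luminescent ATP signal served as the viability read-out after 40 hours of compound treatment of human neuroblastoma SK-N-SH cells. Concentration-response data, scaled between DMSO and 100 uM tamoxifen, gave AC50 values by standard Hill modeling.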

[13] = Cell Viability - N2a (AID 540; active = well fitted curve in the direction sought with a large enough effect; an effect the other way counts as inactive or inconclusive;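 note: plate controls were DMSO alone for no effect and tamoxifen control for full effect; nearly all actives have a fitted effect of over 45% in size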); details: N2a mouse neuroblastoma cell viability; activity change, negative = cytotoxicity: at 92.2 µM (top of the series)
How it was run: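 Mouse neuroblastoma N2a cells (1500/well) were preincubated 5 hr at 37 °C, then exposed to compounds for 40 hr at 37 °C in complete medium. Viability was read as intracellular ATP by CellTiter-Glo luminescence; AC50 from Hill fits.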

[14] = Cell Viability - NIH 3T3 (AID 541; active = well fitted curve in the direction sought with a large enough effect; an effect the other way counts as inactive or inconclusive;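 note: plate controls were DMSO alone for no effect and tamoxifen positive control for full effect; nearly all actives have a fitted effect of over 25% in size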); details: NIH 3T3 cell viability, qHTS; at 92.2 µM (top of the series)
How it was run: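 NIH 3T3 mouse embryo fibroblasts (1000 cells/well) were plated in complete medium and treated with compound for 40 hr at 37 °C. Viability was read as intracellular ATP by CellTiter-Glo luminescence; AC50 values came from Hill-equation fits of concentration-response data.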

[15] = Cell Viability - HUV-EC-C (AID 542; active = well fitted curve in the direction sought with a large enough effect; an effect the other way counts as inactive or inconclusive; note: nearly all actives have a fitted effect of over 35% in size; note: potency is the fitted concentration of half-maximal effect)
How it was run: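 HUV-EC-C normal human vascular endothelial cells, 1000 cells/well, pre-incubated 5 hr at 37 °C, then exposed to compounds for 40 hr at 37 °C in complete medium. Viability measured as intracellular ATP by CellTiter-Glo luminescence; AC50 from Hill fits.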

[16] = Cell Viability - H-4-II-E (AID 543; active = well fitted curve in the direction sought with a large enough effect; an effect the other way counts as inactive or inconclusive; note: nearly all actives have a fitted effect of over 35% in size; note: potency is the fitted concentration of half-maximal effect)
How it was run: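 Rat hepatoma H-4-II-E cells (1500/well) were plated, incubated 5 hr at 37 °C, then exposed to compounds for 40 hr at 37 °C. Cellular ATP was read by CellTiter-Glo luminescence; AC50 came from Hill-equation fits of concentration-response data.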

[17] = Cell Viability - SH-SY5Y (AID 544; active = well fitted curve in the direction sought with a large enough effect; an effect the other way counts as inactive or inconclusive;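 note: 0% = DMSO alone and -100% = 100 µM tamoxifen; nearly all actives have a fitted effect of over 55% in size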); details: SH-SY5Y neuroblastoma cell viability; viability change, negative = cytotoxic: at 92.2 µM (top of the series)
How it was run: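 Human neuroblastoma SH-SY5Y cells (1500/well) in complete medium were exposed to compounds for 40 hr at 37 °C; intracellular ATP was then quantified by CellTiter-Glo luminescence after 20 min at room temperature. AC50 came from Hill-equation concentration-response fits.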

[18] = Cell Viability - Renal Proximal Tubule (AID 545; active = well fitted curve in the direction sought with a large enough effect; an effect the other way counts as inactive or inconclusive;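 note: 0% = DMSO only and -100% = 100 µM tamoxifen; nearly all actives have a fitted effect of over 40% in size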); details: renal proximal tubule cells viability, primary cells of rat origin; activity change, negative = cytotoxicity: at 91.7 µM (top of the series)
How it was run: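 Luminescent ATP signal (CellTiter-Glo) served as the viability read-out after 40 hr compound exposure of freshly isolated rat proximal tubule cells at 37 °C. Concentration-dependent ATP loss was fitted with the Hill equation to give AC50.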

[19] = Cell Viability - Mesenchymal (AID 546; active = well fitted curve in the direction sought with a large enough effect; an effect the other way counts as inactive or inconclusive;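 note: cells exposed to compound for 40 hours before reading; 0% = DMSO only and -100% = 100 µM tamoxifen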); details: mesenchymal cells viability, qHTS; activity change, negative = cytotoxicity: at 91.7 µM (top of the series)
How it was run: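 Human kidney mesenchymal cells from normal renal glomeruli, 1000 cells/well, rested 5 hr at 37 °C, then treated 40 hr at 37 °C in complete medium. Cellular ATP read by CellTiter-Glo luminescence; AC50 from Hill-equation fits.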

[20] = biological target: Lysosomal acid glucosylceramidase (Homo sapiens) (UniProt P04062); experiment: Glucocerebrosidase-p2 (AID 348; in the data active = potency below about 10 µM; note: potency is the fitted concentration of half-maximal effect); details: purified GBA, blue fluorogenic substrate, 40 min
Lysosomal acid glucosylceramidase (Homo sapiens), sequence (P04062 whole entry, looked up): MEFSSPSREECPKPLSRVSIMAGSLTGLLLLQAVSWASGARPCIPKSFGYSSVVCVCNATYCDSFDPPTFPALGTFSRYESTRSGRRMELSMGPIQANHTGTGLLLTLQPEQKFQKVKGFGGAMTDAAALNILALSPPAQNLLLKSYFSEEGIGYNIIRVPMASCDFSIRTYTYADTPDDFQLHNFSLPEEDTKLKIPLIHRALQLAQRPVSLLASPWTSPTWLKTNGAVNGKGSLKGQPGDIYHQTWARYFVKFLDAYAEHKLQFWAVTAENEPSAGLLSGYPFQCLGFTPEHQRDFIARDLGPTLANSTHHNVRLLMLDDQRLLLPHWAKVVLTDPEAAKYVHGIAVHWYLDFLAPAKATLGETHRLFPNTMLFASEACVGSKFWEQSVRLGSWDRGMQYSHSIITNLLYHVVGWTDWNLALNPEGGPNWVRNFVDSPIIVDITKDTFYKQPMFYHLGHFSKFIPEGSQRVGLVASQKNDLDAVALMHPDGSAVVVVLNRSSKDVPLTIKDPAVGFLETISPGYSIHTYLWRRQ
How it was run: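 Compounds titrated from 0.6 nM upwards against 0.2 nM enzyme in pH 5.9 citric acid/KH2PO4, taurocholate, tween-20; blue fluorogenic substrate 80 uM, 40 min room temperature, stopped and read Ex 365/Em 440 for AC50.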

C[N+](C)(C)CCCCCC[N+](C)(C)C
inactive: outcome [1] | Potency [2] | outcome [3] | activity, negative = inhibition ([4]; at 17.2 µM (top of the series)) 8.45% | activity, negative = inhibition ([4]; at 38 µM (top of the series)) 9.91% | outcome [5]

CCN(CC)C(=O)c1ccc(O)c(OC)c1
inactive: outcome [1] | outcome [3] | activity, negative = inhibition ([4]; at 17.2 µM (top of the series)) 4.07% and -1.09% | activity, negative = inhibition ([4]; at 38 µM (top of the series)) -11.7% | Potency [6] > 46 µM and > 20.6 µM | outcome [5]
active: Potency [2] 12.6 µM

CC(C)OC(=O)C(C)(C)Oc1ccc(C(=O)c2ccc(Cl)cc2)cc1
inactive: outcome [1] | Potency [6] > 46 µM and > 20.6 µM
active: Potency [2] 12.6 µM and 5.01 µM

C[N+](C)(C)CC(=O)O
inactive: outcome [1] | Potency [2] | outcome [3] | activity, negative = inhibition ([4]; at 38 µM (top of the series)) -8.86% | outcome [5]

Clc1ccc(Cn2c(CN3CCCC3)nc3ccccc32)cc1
inactive: outcome [1] | outcome [3] | activity, negative = inhibition ([4]; at 17.2 µM (top of the series)) -8.1% and 3.26% | activity, negative = inhibition ([4]; at 38 µM (top of the series)) 0.465% | Potency [6] > 46 µM and > 20.6 µM | outcome [5]
active: Potency [2] 10 µM and 3.98 µM

CC(=O)c1ccc(S(=O)(=O)NC(=O)NC2CCCCC2)cc1
inactive: outcome [1] | Potency [2] | Potency [7] > 92 µM | Potency [8] > 92 µM | Potency [9] > 92 µM | Potency [10] > 92 µM | Potency [11] > 92 µM | Potency [12] > 92 µM | outcome [3] | activity, negative = inhibition ([4]; at 17.2 µM (top of the series)) -1.46% | activity, negative = inhibition ([4]; at 38 µM (top of the series)) -26.2% | Potency [6] > 46 µM and > 20.6 µM | outcome [5] | Potency [13] | activity change, negative = cytotoxicity [14] -15.1% | Potency [15] | Potency [16] | Potency [17] | Potency [18] | Potency [19]

CC/C(=C(\c1ccccc1)c1ccc(OCCN(C)C)cc1)c1ccccc1
inactive: outcome [1] | outcome [3] | activity, negative = inhibition ([4]; at 17.2 µM (top of the series)) 14.2% | activity, negative = inhibition ([4]; at 38 µM (top of the series)) 2.62% | Potency [6] > 46 µM and > 20.6 µM | outcome [5]
active: Potency [8] 31.5 µM | Potency [10] 46.2 µM | Potency [11] 60.3 µM | Potency [12] 49.1 µM | activity change, negative = cytotoxicity [13] -117% | Potency [15] 50.1 µM | Potency [16] 50.1 µM | viability change, negative = cytotoxic [17] -99.3% | activity change, negative = cytotoxicity [18] -109% | activity change, negative = cytotoxicity [19] -91.4%

CC(=O)CCCCn1c(=O)c2c(ncn2C)n(C)c1=O
active: Potency [2] 31.6 µM and 12.6 µM
inactive: outcome [1] | outcome [3] | activity, negative = inhibition ([4]; at 17.2 µM (top of the series)) -10.5% | activity, negative = inhibition ([4]; at 38 µM (top of the series)) 9.49% | Potency [6] > 46 µM and > 20.6 µM | outcome [5]

NCCS
inactive: outcome [1] | Potency [2] | outcome [3] | activity, negative = inhibition ([4]; at 38 µM (top of the series)) -9.49% | outcome [5]

C[C@@H](O)[C@H]1C(=O)N2C(C(=O)O)=C(S[C@@H]3CN[C@H](C(=O)N(C)C)C3)[C@H](C)[C@H]12
inactive: outcome [1] | Potency [2] | outcome [3] | activity, negative = inhibition ([4]; at 17.2 µM (top of the series)) -18.6% | Potency [6] > 20.6 µM | outcome [5]

O=C(O)CCc1nc(-c2ccccc2)c(-c2ccccc2)o1
inactive: Potency [20] > 11.4 µM | outcome [1] | outcome [3] | activity, negative = inhibition ([4]; at 7.69 µM (top of the series)) 5.68% | activity, negative = inhibition ([4]; at 17.2 µM (top of the series)) -0.803% | activity, negative = inhibition ([4]; at 38 µM (top of the series)) -12.8% | Potency [6] > 46 µM and > 20.6 µM and > 9.22 µM | outcome [5]

COc1ccccc1N1CCN(CCCNc2cc(=O)n(C)c(=O)n2C)CC1
inactive: outcome [1] | Potency [2] | outcome [3] | activity, negative = inhibition ([4]; at 17.2 µM (top of the series)) -0.455% | activity, negative = inhibition ([4]; at 38 µM (top of the series)) 1.93% | outcome [5]
